High-throughput results (PubChem BioAssay)
The list is not random: actives were taken first. Their share in the collection is about 14%.
Pf growth 96h: Primary qHTS for delayed death inhibitors of the malarial parasite plastid, 96 hour incubation; P. falciparum luciferase reporter growth, 96 h; Potency, µM (highest dose often 28.7 µM), without a hit: at the highest dose activity change, negative = inhibition, most hits filed as inhibitors; actives 6.9% (n = 320,000); note: potency is the fitted concentration of half-maximal effect
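Two parasite generations (96 h, 37 C, 5% CO2) of compound exposure in infected erythrocytes (0.05% parasitemia, 2% hematocrit). Luciferase-reporter P. falciparum; decreased luminescence indicates inhibited growth, aimed at apicoplast-acting delayed death.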
HCV inh: qHTS Assay for Inhibitors of Hepatitis C Virus (HCV); Huh7.5.1 HCVcc-Cre infection, luciferase reporter, 44 h; actives 3.4% (n = 340,000); Potency, µM (doses to about 41.8 µM), for inactives: at the highest dose activity change, negative = inhibition, actives largely listed as inhibitors; note: potency is the fitted concentration of half-maximal effect
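Infectious HCVcc-Cre (~0.5 moi) was added to cells just after compound, with cells seeded 4 h earlier at 1,000 per well. Luciferase activity after 44 h culture reported infection; substrate was incubated 15 min at room temperature before reading.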
HCMV inh: qHTS Assay for inhibitors of the human cytomegalovirus (HCMV); HFF cells, HCMV-luciferase reporter, 72 h; active compounds read low; activity change, negative = inhibition, % at 57.5 µM; actives 4.5% (n = 410,000); in the data active = activity change below about -60%; inconclusive = no clear call, values can overlap the other calls; inactive = above about -39%
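HFF cells seeded 16 h at 37C, treated with compounds, infected with luciferase-reporter HCMV at MOI 1 PFU/cell; luciferase read at 72 h post infection, normalized to buffer-only and Salinomycin controls.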
Pf growth 48h: Primary qHTS for delayed death inhibitors of the malarial parasite plastid, 48 hour incubation. P. falciparum luciferase growth in erythrocytes, 48 h. Potency, µM (top dose mostly 28.7 µM), for the others: top-dose activity change, negative = inhibition, usual class: inhibitors. actives 5.9% (n = 310,000); note: potency is the fitted concentration of half-maximal effect
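Erythrocytes infected with P. falciparum carrying an integrated firefly luciferase reporter (2% hematocrit, 0.1% parasitemia final) were exposed to compounds in RPMI 1640 with 0.5% Albumax at 37 C, 5% CO2. Growth inhibition was scored as reduced luminescence.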
MARV entry inh: qHTS for inhibitors of binding or entry into cells for Marburg Virus; Marburg virus pseudotyped entry inhibition, cell reporter; Potency, µM (top dose mostly 37.8 µM), for inactives: top-dose activity change, negative = inhibition, usual class: inhibitors; actives 1.8% (n = 300,000); AID 540276, 2011; calls by dose curve; tested in HEK293 cells; note: potency is the fitted concentration of half-maximal effect
Lassa entry inh: qHTS for Inhibitors of binding or entry into cells for Lassa Virus; Lassa virus pseudotype entry inhibition, cell reporter; Potency, µM (highest dose often 37.9 µM), for the others: at the highest dose activity change, negative = inhibition, usual class: inhibitors; actives 1.2% (n = 300,000); calls by dose curve; tested in HEK293 cells; note: potency is the fitted concentration of half-maximal effect; nearly all actives have a fitted effect of over 50% in size
The depositor's hits bear a star; [ ] = remark or other dose. Unless noted, calls come from the whole dose curve; as a rule, active = well fitted inhibition curve with a large enough effect; inconclusive = small, poorly fitted or top-dose-only effect, or another doubt; inactive = no such curve, though single readings can be large or run the other way. % is set by controls: 0 for no effect and ±100 for the full control effect.

Results for COc1ccc(/C=C2\CCCc3c2nc2ccccc2c3C(=O)OCC(=O)c2c(N)n(C)c(=O)n(C)c2=O)cc1 ?
Pf growth 96h: 4.1µM*; HCV inh: -22%; Pf growth 48h: inconclusive; MARV entry inh: -27%; Lassa entry inh: -6%

How did COc1ccccc1C(C[N+](=O)[O-])c1c(N)n(C)c(=O)n(C)c1=O (stereo not drawn) do in these assays?
Pf growth 96h: inconclusive; HCV inh: 11µM*; HCMV inh: -97*; Pf growth 48h: inconclusive

How did COc1cc(NC(=O)C2(C)CCN2C(=O)C(C)C)cc(OC)c1OC (stereo not drawn) do in these assays?
HCMV inh: -25

What do the screens show for `Cc1cc(NC(=O)CN2CCN(c3ccc(O)cc3)CC2)no1`?
Pf growth 96h: 9.3µM*; HCV inh: 6%; HCMV inh: -8; Pf growth 48h: inconclusive; MARV entry inh: 8%; Lassa entry inh: -2%

How did COc1ccc(-n2ncc3c2CC(C)(C)CC3NC(=O)c2ccoc2C)cc1 (stereo not drawn) do in these assays?
Pf growth 96h: inconclusive; HCV inh: inconclusive; HCMV inh: -6; Pf growth 48h: inconclusive; MARV entry inh: inconclusive; Lassa entry inh: -15%

Results for Clc1cccc(N2CCN(c3nc4ccccc4c4nc(-c5ccccc5)nn34)CC2)c1 ?
HCMV inh: -23; MARV entry inh: -2%[46.1 µM]

How did Cn1c(CN2CCCCC2)nc2cc(NS(=O)(=O)c3ccc(Cl)cc3)ccc21 do in these assays?
Pf growth 96h: 25%; HCV inh: -9%; HCMV inh: -19; Pf growth 48h: -17%; MARV entry inh: inconclusive; Lassa entry inh: -23%

How did COc1cnc(-c2ccccn2)nc1Oc1ccc(Cl)cc1 do in these assays?
Pf growth 96h: 5.2µM*; HCV inh: inconclusive; HCMV inh: -29; Pf growth 48h: 0.37µM*; MARV entry inh: -13%; Lassa entry inh: -10%

What do the screens show for `Cc1ccc(C(=O)N2CCN(c3ccc(NC(=O)c4ccc5c(c4)OCCO5)cc3)CC2)cc1`?
Pf growth 96h: inconclusive; HCV inh: 2.8µM*; HCMV inh: 52; Pf growth 48h: inconclusive; MARV entry inh: inconclusive; Lassa entry inh: inconclusive

What do the screens show for `O=C(NC1CCN(C(=S)NCCc2ccccc2)CC1)C1CCCCC1`?
Pf growth 96h: 19%; HCV inh: 14%; HCMV inh: -28; Pf growth 48h: -9%

Results for O=C(O)c1ccc(Cn2cnc3sc4c(c3c2=O)CCCC4)cc1 ?
Pf growth 96h: 2%; HCV inh: 11%; HCMV inh: 3; Pf growth 48h: 8%; MARV entry inh: 2%[46.1 µM]; Lassa entry inh: 8%[46.1 µM]

How did CCOC(=O)C1=C(c2ccccc2)Nc2ncnn2C1c1ccc(OC)c(OC)c1OC (stereo not drawn) do in these assays?
Pf growth 96h: inconclusive; HCV inh: 9%; HCMV inh: 6; Pf growth 48h: -6%; MARV entry inh: -24%; Lassa entry inh: -15%

Results for O=C(c1[nH]c(C(F)(F)F)nc1-c1ccccc1)N1CCN(c2ccc(C(F)(F)F)cn2)CC1 ?
HCMV inh: 9

Results for CC1C/C(=N\NC(=S)NC(C)C)CC(C)(C)C1 (stereo not drawn) ?
Pf growth 96h: 2.9µM*; HCV inh: 15%; HCMV inh: 8; MARV entry inh: -22%[46.1 µM]; Lassa entry inh: -23%

What do the screens show for `CN(C)c1ccc(C=C(c2nnnn2-c2ccccc2)c2nnnn2-c2ccccc2)cc1`?
Pf growth 96h: inactive; HCV inh: -9%; HCMV inh: -39; Pf growth 48h: 9.3µM*; MARV entry inh: inconclusive; Lassa entry inh: inconclusive

Results for Cc1cc(-c2ccc(S(=O)(=O)Nc3ccc(Cl)cc3C)cc2)on1 ?
HCMV inh: -78*; Lassa entry inh: -27%[46.1 µM]

What do the screens show for `O=C(NCc1ccco1)c1ccc2ccccc2n1`?
Pf growth 96h: 10µM*; HCV inh: -13%; HCMV inh: -28; Pf growth 48h: 8%; MARV entry inh: 6%[46.1 µM]; Lassa entry inh: -15%

What do the screens show for `O=C(NC1CCCCCC1)c1cc(S(=O)(=O)N2CCCCC2)ccc1N1CCOCC1`?
Pf growth 96h: inconclusive; HCV inh: 6%; HCMV inh: inconclusive; Pf growth 48h: 12µM*; MARV entry inh: -9%[46.1 µM]; Lassa entry inh: -34%[46.1 µM]

Results for COc1ccc(CCNS(=O)(=O)c2cc3c4c(c2)C(C)C(=O)N4CCC3)cc1OC (stereo not drawn) ?
Pf growth 96h: inconclusive; HCV inh: -9%; HCMV inh: 16; Pf growth 48h: 0%

Results for O=C(NCc1ccco1)c1ccccc1NC(=O)C1CC(=O)N(c2ccc(Cl)cc2)C1 (stereo not drawn) ?
Pf growth 96h: 7.4µM*; HCV inh: -20%; HCMV inh: 40; Pf growth 48h: -17%; MARV entry inh: inconclusive; Lassa entry inh: inconclusive

Results for Cc1c(NC(=O)C(C)N2C(=O)C3C4C=CC(C4)C3C2=O)c(=O)n(-c2ccccc2)n1C (stereo not drawn) ?
Pf growth 96h: 4%; HCV inh: 6%; HCMV inh: -66*; MARV entry inh: 5%

What do the screens show for `CN(C)c1cccc(C(=O)NNC(=O)CN2C(=O)C3CC=CCC3C2=O)c1` (stereo not drawn)?
HCV inh: -5%; HCMV inh: -37; MARV entry inh: inconclusive; Lassa entry inh: -24%[46.1 µM]

What do the screens show for `CCc1ccc(CN(Cc2cn[nH]c2-c2ccc(OC)cc2)C(=O)Nc2ccc(Br)cc2)cc1`?
HCMV inh: -25; MARV entry inh: 0%[46.1 µM]; Lassa entry inh: 4%[46.1 µM]

Results for S=C(Nc1ccccc1)Nc1nccs1 ?
Pf growth 96h: 7.4µM*; HCV inh: inconclusive; HCMV inh: -19; Pf growth 48h: inconclusive; MARV entry inh: 14µM*; Lassa entry inh: 15µM*

What do the screens show for `CC(=O)N[C@@H](Cc1ccc(O)cc1)C(=O)N[C@H](C(=O)N[C@@H](C)C(=O)N[C@H](C#N)CC(=O)O)C(C)C`?
Pf growth 96h: 9%; Pf growth 48h: 1%

What do the screens show for `COc1ccc(CCCc2nnc(SCC(=O)Nc3cc(F)ccc3C)o2)cc1`?
HCMV inh: -5; MARV entry inh: -4%[46.1 µM]; Lassa entry inh: 11%[46.1 µM]

What do the screens show for `COc1ccccc1N1CCN(C(=O)c2ccccc2Oc2ccccc2)CC1`?
Pf growth 96h: inconclusive; HCV inh: inconclusive; HCMV inh: -20; Pf growth 48h: 13µM*; MARV entry inh: inconclusive; Lassa entry inh: inconclusive

Results for COC(=O)[C@]1(C)CCC[C@@]2(C)C3CC[C@@]4(C)C[C@]3(CCC21)CC4=NO (stereo partly drawn) ?
Pf growth 96h: inconclusive; HCV inh: -6%; HCMV inh: -24; Pf growth 48h: -17%

What do the screens show for `O=c1c2ccccc2nc(-c2ccc(Cl)cc2)n1CCCOc1ccccc1F`?
HCMV inh: 34; MARV entry inh: 14%[46.1 µM]; Lassa entry inh: -1%[46.1 µM]
